Consider 12 compounds from PubChem BioAssay (NCI).

Test systems include HCT-15 colon; HT29 colon; SNB-75 CNS; SNB-19 CNS; U251 CNS; PC-3 prostate; SK-MEL-5 melanoma; UACC-62 melanoma; LOX IMVI melanoma; SK-MEL-28 melanoma.
What all share (assay): NCI-60 one-dose screen, 48 h (100 = growth as untreated, 0 = no growth, -100 = all killed)
Holding throughout (conditions): 10 µM unless noted

The structures appear in SMILES notation. The panel holds about 83,000 compounds, 20% with a hit somewhere; the sample as a whole holds those more often.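 Testing used 96-well plates and a 48-hour single-concentration exposure. Example: -40 means 40% of the starting cells died.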 Unmarked numbers belong to inactive results. The source made the active and inactive calls. Rule for the calls: active = growth percent below 10; inactive = the rest.

For `Clc1cccc(CNc2c3ccccc3nc3ccccc23)c1`, the growth with HCT-15 colon was 14%; in the experiment with HT29 colon, 8.62% (active); with SNB-75 CNS it was 68.7%; with SNB-19 CNS, 26.4%; with U251 CNS it was 22.7%; in the experiment with PC-3 prostate it was 23.5%. For the same compound, the growth was 66.2% in the experiment on SK-MEL-5 melanoma, 52.6% with UACC-62 melanoma, 1.75% (active) in the experiment on LOX IMVI melanoma and 66.2% in the experiment with SK-MEL-28 melanoma.

`OCCN(CCO)c1ccc2ccccc2c1`: the growth was 98.4% in the experiment with HCT-15 colon; 94.3% in the experiment with HT29 colon; 88.1% in the experiment on SNB-75 CNS; 104% in the experiment with SNB-19 CNS; 104% with U251 CNS; 83.2% in the experiment with PC-3 prostate. Besides, the growth in the experiment on SK-MEL-5 melanoma was 100%; in the experiment with UACC-62 melanoma, 91.4%; in the experiment on LOX IMVI melanoma, 91.4%; in the experiment on SK-MEL-28 melanoma it was 108%.

`CCN(CC)C(=O)O/N=C(/C)c1ccccc1`: the growth in the experiment on HCT-15 colon was 110%; with HT29 colon, 102%; in the experiment on SNB-75 CNS, 83%; with SNB-19 CNS it was 99.6%; in the experiment on U251 CNS, 89.7%; in the experiment on PC-3 prostate, 98.6%. Moreover, the growth in the experiment with SK-MEL-5 melanoma is 94.2%; in the experiment with UACC-62 melanoma, 99.1%; in the experiment on LOX IMVI melanoma, 91.1%; with SK-MEL-28 melanoma, 97.9%.

Take `c1cc2c(cc1-c1cnc3nonc3n1)OCO2`: the growth in the experiment with HCT-15 colon is 57.1%; in the experiment with HT29 colon, 109%; in the experiment with SNB-75 CNS, 96.8%; in the experiment with SNB-19 CNS it was 92.6%; with U251 CNS, 94.2%; in the experiment on PC-3 prostate it was 56.8%. Also, the growth in the experiment on SK-MEL-5 melanoma was 91.2%; in the experiment on UACC-62 melanoma it was 66%; in the experiment with LOX IMVI melanoma it was 84.9%; in the experiment with SK-MEL-28 melanoma, 104%.

Turning to `Cc1cccc2nc3ccccc3c(Nc3ccc(NS(C)(=O)=O)cc3)c12`, the growth is 37.2% in the experiment on HCT-15 colon; 46% in the experiment with HT29 colon; 68.3% in the experiment with SNB-75 CNS; 59.7% in the experiment on SNB-19 CNS; 15.8% with U251 CNS; 66.7% in the experiment with PC-3 prostate. The growth in the experiment with SK-MEL-5 melanoma is 48.3%; with UACC-62 melanoma, 63.4%; in the experiment with LOX IMVI melanoma, 33.8%; in the experiment with SK-MEL-28 melanoma, 73%.

Regarding `CCCCOc1nc2ccccc2cc1/C=C/c1cc(/C=C/c2cc3ccccc3nc2OCCCC)n(-c2ccccc2)n1`, the growth in the experiment on HCT-15 colon was 116%; in the experiment with HT29 colon, 93.5%; with SNB-75 CNS, 82.5%; in the experiment with SNB-19 CNS, 97.3%; in the experiment with U251 CNS, 99%; in the experiment with PC-3 prostate, 93.1%. For the same compound, the growth was 101% with SK-MEL-5 melanoma, 81.3% with UACC-62 melanoma, 95.9% in the experiment on LOX IMVI melanoma and 114% with SK-MEL-28 melanoma.

For `C=C[C@H]1CCC/C=C/[C@@H]2C[C@H](O)C[C@H]2[C@H](O)/C=C/C(=O)O1`, the growth in the experiment with HCT-15 colon is 5.82% (active); in the experiment on HT29 colon it was -51.5% (active); in the experiment on SNB-75 CNS it was 25.8%; in the experiment on SNB-19 CNS it was 22.3%; in the experiment with U251 CNS, 14.6%; in the experiment on PC-3 prostate it was 15.1%. In addition, the growth in the experiment with SK-MEL-5 melanoma is -77.7% (active); in the experiment with UACC-62 melanoma, 5.56% (active); in the experiment on LOX IMVI melanoma it was -99.1% (active); in the experiment with SK-MEL-28 melanoma, 7.46% (active).

Regarding `Cc1ccccc1C1CC(=O)c2ccccc2C1C` (stereo not given), the growth in the experiment on HCT-15 colon is 96.9%; in the experiment with HT29 colon, 100%; in the experiment with SNB-75 CNS, 85%; in the experiment on SNB-19 CNS, 94.5%; in the experiment with U251 CNS it was 88.5%; in the experiment with PC-3 prostate it was 99.4%. Further, the growth is 105% in the experiment with SK-MEL-5 melanoma, 87.4% in the experiment with UACC-62 melanoma, 100% in the experiment on LOX IMVI melanoma and 107% in the experiment on SK-MEL-28 melanoma.

For the compound `COc1ccc(C(=O)OC2C(OC3C(O)COC(O[C@H]4C[C@H]5[C@@H]6CC=C7C[C@@H](O)CC[C@]7(C)[C@H]6CC[C@]5(C)[C@H]4[C@H](C)C(=O)CCC(C)C)C3OC(C)=O)OCC(O)C2O)cc1` (stereo not given in full), the growth with HCT-15 colon was -51.5% (active); in the experiment with HT29 colon, 0.168% (active); with SNB-75 CNS, -9.67% (active); in the experiment on SNB-19 CNS, -22.8% (active); in the experiment with U251 CNS, -42.8% (active); with PC-3 prostate, -32.6% (active). Moreover, the growth in the experiment on SK-MEL-5 melanoma is -77.1% (active); in the experiment on UACC-62 melanoma, -49.9% (active); in the experiment on LOX IMVI melanoma it was -49.8% (active); with SK-MEL-28 melanoma, -54.6% (active).

As for `O=P(O)(O)C(O)(Cc1cccnc1)P(=O)(O)O`, the growth is 90.3% in the experiment with HCT-15 colon; 106% in the experiment with HT29 colon; 88% in the experiment on SNB-75 CNS; 107% in the experiment on SNB-19 CNS; 81.6% in the experiment on U251 CNS; 95.9% in the experiment with PC-3 prostate. Besides, the growth in the experiment with SK-MEL-5 melanoma was 103%; in the experiment with UACC-62 melanoma it was 99.2%; in the experiment on LOX IMVI melanoma, 86.1%; in the experiment with SK-MEL-28 melanoma it was 103%.

For the compound `Clc1cc(Cl)cc(-c2cnc3nonc3n2)c1`, the growth is 64.4% in the experiment on HCT-15 colon; 92.8% with HT29 colon; 99% in the experiment on SNB-75 CNS; 93.4% in the experiment with SNB-19 CNS; 106% in the experiment on U251 CNS; 90.9% with PC-3 prostate. Further, the growth in the experiment with SK-MEL-5 melanoma is 107%; in the experiment with UACC-62 melanoma it was 83.1%; in the experiment with LOX IMVI melanoma, 95%; with SK-MEL-28 melanoma, 91.5%.

With `Cc1ccc(C)c2c1SC1=NNC(Oc3ccc(Cl)cc3)=C(C#N)C(=N)N12`, the growth in the experiment with HCT-15 colon is 104%; in the experiment with HT29 colon, 103%; in the experiment with SNB-75 CNS, 92.2%; with SNB-19 CNS it was 110%; with U251 CNS, 98.4%; with PC-3 prostate, 85%. For the same compound, the growth was 93.5% with SK-MEL-5 melanoma, 97.1% in the experiment on UACC-62 melanoma, 99.7% in the experiment on LOX IMVI melanoma and 107% in the experiment with SK-MEL-28 melanoma.
